# Tat transport – blocks Tat-dependent protein export in E. coli. E. coli MC4100 TorA-mCherry Tat export, fluorescence. inhibition, % at 10 µM. 0.036% of 340,000 active. AID 488895;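 active means mean replicate inhibition at least 50% and at least half of replicates individually reaching 50%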;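 further: exported cargo escapes ClpAP degradation while cytoplasmic cargo is degraded and loses fluorescence; 0% = median of neutral control wells and 100% = median of NaSCN control wells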
# E coli growth-1 – E. coli growth inhibition; Escherichia coli growth, OD600, 23 h; hits give low values; OD600 absorbance (concentration not given with the values); 0.21% of 330,000 active; AID 1053175;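 active means OD600 absorbance below the run mean of sample wells minus 3.6 SD, in any replicate, cut at about 0.56 in these data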
# E coli growth-2 – bacterial growth inhibition, counter-screen for AddAB inhibitors; E. coli V3065 growth, OD600 absorbance, 18 h; inhibition, % at 11.9 µM; 0.27% of 330,000 active; AID 449728;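 active means inhibition above the campaign's mean inhibition across all tested compounds plus 3 SD, cut at about 9.9% in these data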;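 further: uninfected addAB+ strain grown without phage in ampicillin broth; 0% = DMSO wells and 100% = ciprofloxacin 0.95 µg/ml wells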
# AddAB inh – less growth of phage-infected E. coli with AddAB; 0.29% of 330,000 active; AID 435030; E. coli expressing H. pylori AddAB, absorbance growth; inhibition, % at 11.9 µM; in the data active means inhibition above about 12%;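 further: 0% = vehicle wells of infected cells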
# phage Ecoli inh – E. coli growth loss with phage present; growth absorbance; inhibition, % at 11.9 µM; 0.26% of 360,000 active; AID 651602; in the data active means inhibition above about 11%
# AddAB confirm – confirmation screen: growth loss of phage-infected E. coli expressing H. pylori AddAB | shares compounds with AddAB inh | E. coli V3065 expressing H. pylori AddAB, T4 phage, OD; T4 phage with gene 2 nonsense mutations | inhibition, % at 11.9 µM | 64% of 880 active;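 active means mean inhibition above a set limit taken from the earlier primary screen, cut at about 13% in these data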;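 further: higher means less bacterial growth since AddAB block lets phage replicate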
# RecBCD counter – counter-screen: growth loss of RecBCD+ E. coli with mutant T4 phage; shares compounds with AddAB inh; E. coli V66 + mutant T4 phage, OD growth; inhibition, % at 11.9 µM; 73% of 880 active; AID 488955;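 active means mean inhibition above the mean of solvent-only control wells plus 3 SD, cut at about 4% in these data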;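 further: optical density read after an 18 h incubation at 37 °C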
# bact viab count – reduces bacterial viability, AddAB inhibitor counter-screen; shares compounds with AddAB inh; absorbance (AddAB counterscreen); inhibition, % at 11.9 µM; 35% of 880 active; in the data active means inhibition above about 25%
# RecBCD conf – confirmation: growth loss of phage-infected RecBCD+ E. coli (RecBCD inhibitor screen). shares compounds with phage Ecoli inh. E. coli V66 + T4 2- phage, growth OD. inhibition, % at 11.9 µM. 45% of 890 active. AID 651982;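 active means mean inhibition over triplicates exceeding the hit threshold derived in the original primary screen, cut at about 11% in these data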
# Ecoli viability – counter-screen for RecBCD inhibitors: inhibitors of bacterial viability; shares compounds with phage Ecoli inh; E. coli viability, absorbance (OD) growth; inhibition, % at 11.9 µM; 29% of 890 active; in the data active means inhibition above about 20%;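 further: E. coli strain V66 grown with compound alone and no phage infection; 0% = bacteria with DMSO vehicle only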
# AddAB counter – growth loss of phage-infected AddAB E. coli, RecBCD counter-screen; 45% of 890 active; shares compounds with phage Ecoli inh; AID 651984; inhibition, % at 11.9 µM; E. coli expressing H. pylori AddAB + T4 phage, OD growth; gene 2 mutant T4, recBCD-deleted host;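 active means mean inhibition above the solvent-only control wells' mean plus 3 SD, cut at about 22% in these data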;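 further: higher means less bacterial growth from phage killing when AddAB is blocked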
# Numbers without * were called inactive; · = no result given. This is a sample that favours compounds with a hit; in the whole collection about 0.51% have one here.
SMILES,Tat transport,E coli growth-1,E coli growth-2,AddAB inh,phage Ecoli inh,AddAB confirm,RecBCD counter,bact viab count,RecBCD conf,Ecoli viability,AddAB counter
O=C(N/N=C/c1ccc([N+](=O)[O-])o1)c1ccncc1,·,·,18.2*,93.8*,23.4*,96.9*,19.3*,33.1*,15.6*,19.0,63.8*
Cn1nnnc1N=N/C(=N/Nc1ccccc1)c1ccccc1,-1.0,·,21.2*,25.2*,19.5*,25.4*,23.3*,22.0,10.9*,10.3,15.4
COC(=O)C1=C(C)N(Cc2ccccc2C(F)(F)F)C(=NCc2cccc(C(F)(F)F)c2)NC1c1ccc(C(F)(F)F)cc1 (centres undefined),·,·,·,·,4.7,·,·,·,·,·,·
Cc1ccc(S(=O)(=O)N2C(c3ccc(C(C)C)cc3)CC=C(C(=O)O)C2c2cccc(Cl)c2)cc1 (centres undefined),·,0.659,·,·,·,·,·,·,·,·,·
CCCC(C#Cc1cc(OC)cc(OC)c1)=C1c2ccccc2C(=O)N1c1ccccc1,·,0.641,·,·,·,·,·,·,·,·,·
CCCCC(=O)NC(c1ccc(C(C)C)cc1)c1ccc2cccnc2c1O (centres undefined),-4.0,0.688,20.4*,16.9*,17.1*,17.9*,15.4*,16.8,9.3,9.9,16.1
CC(C)c1c(C(=O)N/N=C/c2ccc3c(c2)OCO3)nnn1-c1nonc1N,2.6,·,-1.8,5.5,-1.9,·,·,·,·,·,·
Cc1cc([N+](=O)[O-])ccc1-c1ccc(C2Nc3ccccc3C(=O)N2O)o1 (centres undefined),6.3,0.591,26.8*,31.5*,24.2*,22.3*,24.1*,18.8,18.0*,21.2*,20.7
O=C(NC(c1ccccc1)C(O)c1ccccc1)C1CCCN1C(=O)OCc1ccccc1 (centres undefined),·,0.635,·,·,·,·,·,·,·,·,·
CC(=O)Nc1ccc2nc(SCC(=O)Nc3ccc(N4CCOCC4)c(Cl)c3)sc2c1,-6.1,0.671,-3.4,2.1,2.6,·,·,·,·,·,·
Cc1cc2ncn(N=Cc3ccc([N+](=O)[O-])o3)c2cc1C,·,0.575,·,·,·,·,·,·,·,·,·
COc1ccc(NC(=O)CON=C2CCCc3nonc32)cc1,·,0.7,·,·,·,·,·,·,·,·,·
CCn1cc(C(=O)O)c(=O)c2cc(F)c(N3CCN(C(=S)NC(=O)c4ccccc4F)CC3)cc21,0.5,0.073*,98.9*,98.3*,15.6*,100.9*,99.3*,103.3*,100.9*,101.4*,100.8*
CC(NC(=O)OCc1ccccc1)C(=O)NNC(=O)C(C)NC(=O)OCc1ccccc1 (centres undefined),·,0.676,·,·,·,·,·,·,·,·,·
CCCCNC1=CC(=O)C(=O)c2ccccc21,-29.1,0.418*,25.2*,29.4*,20.6*,31.7*,9.9*,18.6,12.6*,15.0,22.1*
CCOC(=O)Cn1cc(C=NNC(=O)CC#N)c2ccccc21,·,0.722,·,·,·,·,·,·,·,·,·
CC(=O)Nc1ccc(S(=O)(=O)N2CCN(C(=O)C(=O)c3cccc(C(F)(F)F)c3)CC2)cc1,·,·,·,·,1.3,·,·,·,·,·,·
O=C(Nc1ccc(F)c(Cl)c1)Nc1ccc(Cl)cn1,-0.2,0.719,-0.8,-1.0,3.7,·,·,·,·,·,·
c1nc(CCOC2CCCCO2)cc2cc3c(cc12)OCO3 (centres undefined),·,0.665,·,·,·,·,·,·,·,·,·
O=C(Cn1c(CO)nc2ccccc21)Nc1ccc2c(c1)OCCCO2,-5.3,0.688,13.7*,12.2*,12.1*,8.9,11.8*,10.0,5.0,8.1,3.9
COc1cc2c(cc1O)C1Cc3cc(OC)c(OC)cc3C(C2)N1C (centres undefined),·,0.674,·,·,·,·,·,·,·,·,·
Cc1nc(SCC(=O)Nc2ccc(N3CCOCC3)cc2)nc(C)c1C,-10.5,0.665,13.1*,13.6*,13.5*,9.0,9.1*,4.5,6.1,9.8,0.4
CCn1cc(C(=O)NCC(C)C)c(=O)c2cc(F)c(N3CCN(C)CC3)cc21,·,0.0755*,100.3*,98.9*,86.7*,100.3*,99.5*,100.8*,90.3*,101.0*,102.1*
Cc1c(C(=O)NNC(=O)c2ccccc2O)oc2ccc(Br)cc12,-1.5,0.715,19.3*,21.1*,12.7*,17.4*,17.1*,15.4,8.0,9.9,10.5
O=C(NNc1cc(Br)c(O)c(Br)c1)c1ccccc1,-9.0,0.523,96.7*,101.5*,78.0*,96.6*,49.8*,96.7*,39.3*,50.4*,101.1*
SMILES,Tat transport,E coli growth-1,E coli growth-2,AddAB inh,phage Ecoli inh,AddAB confirm,RecBCD counter,bact viab count,RecBCD conf,Ecoli viability,AddAB counter
CC1(C)CC(=O)C(C=Nc2ccc(O)cc2)=C(O)C1,3.3,0.672,0.1,-0.3,1.5,·,·,·,·,·,·
COc1ccccc1NS(=O)(=O)c1cccc(C(=O)NN=Cc2ccccc2OCC(=O)O)c1,·,0.696,·,·,·,·,·,·,·,·,·
CC1CC[C@]2(C(=O)OC3OC(CO)C(O)C(O)C3O)CC[C@]3(C)C(=CCC4[C@@]5(C)CCC(OC6OCC(O)C(OC7OC(CO)C(O)C(O)C7O)C6O)C(C)(C)C5CC[C@]43C)C2[C@]1(C)O (some centres undefined),·,0.691,·,·,·,·,·,·,·,·,·
Cc1ccc(C)c(NC(=O)NNC(=O)c2cc3ccccc3cc2O)c1,0.5,0.718,8.7,14.0*,13.9*,11.6,6.9*,10.2,2.9,5.6,13.2
O=C1c2ccccc2NC(c2ccc(-c3ccc(C(F)(F)F)cc3)o2)N1O (centres undefined),-11.0,0.656,21.1*,17.4*,14.9*,17.1*,7.7*,5.8,7.5,7.9,12.3
O=C(O)c1cn(C2CC2)c2cc(N3CCN(S(=O)(=O)c4ccc5c(c4)OCCO5)CC3)c(F)cc2c1=O,12.4,0.0815*,97.5*,99.2*,92.8*,97.9*,98.5*,101.0*,101.8*,101.9*,103.0*
CN(c1ccc([N+](=O)[O-])cc1C=NNC(=O)COc1ccccc1)C1CCCCC1,·,0.715,·,·,·,·,·,·,·,·,·
O=C(NNC(=O)c1cc(-c2ccncc2)nc2ccccc12)c1ccccc1O,-9.7,0.536,26.0*,29.2*,23.5*,18.1*,18.4*,14.9,11.9*,15.5,19.6
CCn1cc(C(=O)O)c(=O)c2cc(F)c(N3CCN(C(=S)NC(=O)c4cccc(C)c4)CC3)cc21,28.3,0.071*,97.6*,96.5*,92.9*,99.6*,100.0*,99.5*,102.9*,103.3*,103.9*

# Compound activity (PubChem BioAssay)
